Measurements reported in PubChem BioAssay (EPA / NIEHS).
Several values for one entry are separate records, joined by “and”; a condition that tells them apart may be missing. Equal entries are not always repeated. Activity calls are given as the source filed them. How the source made its calls: active means hit-call score of the fitted dose curve at least 0.9, where 1 is the maximum; inactive means score below 0.9.

Experiments:
[1] = read-out: Thrombomodulin, THBD (gene 7056); experiment: BSK_CASM3C_Thrombomodulin: BioMAP Diversity Plus: CASM3C Assay for Thrombomodulin Biomarker Activity (AID 2283051); settings: primary human coronary artery smooth muscle cells; actives raise or lower the signal;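 further: thrombomodulin protein level measured by ELISA 24 h after dosing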
[2] = read-out: Tissue Factor, F3 (gene 2152); experiment: BSK_CASM3C_TissueFactor: BioMAP Diversity Plus: CASM3C Assay for Tissue Factor Biomarker Activity (AID 2283052); settings: primary human coronary artery smooth muscle cells; actives raise or lower the signal;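 further: cell surface tissue factor protein level read by ELISA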
[3] = read-out: Interferon-gamma inducible Protein 10 (IP10), CXCL10 (gene 3627); experiment: BSK_hDFCGF_IP10: BioMAP Diversity Plus: hDFCGF Assay for Interferon-gamma inducible Protein 10 (IP10) Biomarker Activity (AID 2283053); settings: primary human foreskin fibroblasts; actives raise or lower the signal
Procedure, shortened: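 ELISA read-out of IP-10 (CXCL10) from primary human skin fibroblasts, 24 h after compound addition. Gain or loss of signal versus DMSO baseline, bidirectional curve fitting.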

[4] = read-out: Urokinase-type plasminogen activator receptor (uPAR), PLAUR (gene 5329); experiment: BSK_CASM3C_uPAR: BioMAP Diversity Plus: CASM3C Assay for Urokinase-type plasminogen activator receptor (uPAR) Biomarker Activity (AID 2283054); settings: primary human coronary artery smooth muscle cells; actives raise or lower the signal;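 further: cell-surface uPAR protein level quantified by ELISA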
[5] = read-out: Vascular cell adhesion molecule 1 (VCAM1), VCAM1 (gene 7412); experiment: BSK_CASM3C_VCAM1: BioMAP Diversity Plus: CASM3C Assay for Vascular cell adhesion molecule 1 (VCAM1) Biomarker Activity (AID 2283055); settings: primary human coronary artery smooth muscle cells; actives raise or lower the signal;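 further: VCAM-1 protein level quantified by ELISA on the cells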
[6] = read-out: Collagen III, COL3A1 (gene 1281); experiment: BSK_hDFCGF_CollagenIII: BioMAP Diversity Plus: hDFCGF Assay for Collagen III Biomarker Activity (AID 2283056); settings: primary human foreskin fibroblasts; actives raise or lower the signal
Procedure, shortened: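 Cells: human foreskin fibroblasts, primary. Dosing followed by 24 h incubation, then ELISA for collagen III. Both increases and decreases scored relative to DMSO.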

[7] = read-out: Epidermal growth factor receptor (EGFR), EGFR (gene 1956); experiment: BSK_hDFCGF_EGFR: BioMAP Diversity Plus: hDFCGF Assay for Epidermal growth factor receptor (EGFR) Biomarker Activity (AID 2283057); settings: primary human foreskin fibroblasts; actives raise or lower the signal
Procedure, shortened: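 ELISA readout of EGFR on human dermal fibroblasts (primary foreskin cells), 24 h post-dosing; bidirectional curve fit vs DMSO baseline, gain or loss of signal scored.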

[8] = read-out: Interleukin-8 (IL8), CXCL8 (gene 3576); experiment: BSK_hDFCGF_IL8: BioMAP Diversity Plus: hDFCGF Assay for Interleukin-8 (IL8) Biomarker Activity (AID 2283058); settings: primary human foreskin fibroblasts; actives raise or lower the signal
Procedure, shortened: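 IL-8 levels from compound-treated primary human fibroblasts were read by ELISA at 24 h, with DMSO serving as baseline for bidirectional fitting.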

[9] = BSK_hDFCGF_Proliferation: Cell Proliferation Assessment in the BioMAP Diversity Plus: hDFCGF Assay (AID 2283059); settings: primary human foreskin fibroblasts;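 further: curves fitted for both rise and fall of signal versus DMSO baseline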
Procedure, shortened: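 Sub-confluent human foreskin fibroblast cultures receive test chemical […]. Relative cell number is quantified by sulforhodamine B staining (0.1%, after 10% TCA fixation) at 560 nm, with bidirectional fitting referenced to DMSO.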

[10] = read-out: Macrophage colony-stimulating factor (MCSF), CSF1 (gene 1435); experiment: BSK_hDFCGF_MCSF: BioMAP Diversity Plus: hDFCGF Assay for Macrophage colony-stimulating factor (MCSF) Biomarker Activity (AID 2283060); settings: primary human foreskin fibroblasts; actives raise or lower the signal
Procedure, shortened: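 M-CSF levels, determined by ELISA, are taken at 24 h after dosing human skin fibroblasts. Responses in either direction are fitted with DMSO serving as the baseline.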

Measured: AC50

CC(C)(C)CC(C)(C)c1ccc(O)cc1
active: [1] 33.8 µM | [2] 10 µM | [3] 9 µM | [4] 14.8 µM | [5] 12 µM | [6] 8.27 µM | [7] 20 µM | [8] 10.6 µM | [9] 8.07 µM | [10] 7.74 µM

O=C(O)C(Cl)(Cl)Cl
inactive: all assays above

C[C@@H]1C[C@@H]([C@H](O)CC2CC(=O)NC(=O)C2)C(=O)[C@@H](C)C1
active: [3] 2.32 µM | [4] 3.8 µM | [5] 0.926 µM | [8] 7.54 µM | [9] 4.27 µM | [10] 4.1 µM
inactive: [1] | [2] | [7]

CC(=O)OC(c1ccccc1)C(Cl)(Cl)Cl (centres undefined)
active: [9] 31 µM and 25.6 µM
inactive: all other assays above

CCNc1nc(NC(C)(C)C)nc(SC)n1
inactive: all assays above

C(=NC1CCCCC1)=NC1CCCCC1
active: [1] 34.5 µM | [2] 25.1 µM | [3] 11.7 µM | [4] 26.8 µM | [5] 20 µM | [6] 33.2 µM | [8] 32.4 µM | [9] 20 µM | [10] 20 µM
inactive: [7]

O=C(OC1CCCCC1)c1ccccc1C(=O)OC1CCCCC1
active: [1] 20.9 µM | [2] 33 µM | [3] 13.4 µM | [6] 5.33 µM | [7] 20.9 µM | [8] 34.9 µM | [9] 10.2 µM | [10] 11 µM
inactive: [4] | [5]

C=CC(=O)OCCCCCC(C)C
inactive: all assays above

O=S(=O)(c1ccc(Cl)cc1)c1ccc(Cl)cc1
inactive: all assays above

O=C(O)C(F)(F)C(F)(F)C(F)(F)C(F)(F)C(F)(F)C(F)(F)F
inactive: all assays above

CCOP(=S)(OCC)Oc1nc(Cl)c(Cl)cc1Cl
active: [1] 26.9 µM | [3] 20 µM | [6] 9.2 µM | [9] 14.9 µM | [10] 11.9 µM
inactive: [2] | [4] | [5] | [7] | [8]

CCN1CCC2(CC1)COc1cc3c(cc12)N(C(=O)c1ccc(-c2ccc(-c4nnc(C)o4)cc2C)cc1)CC3
active: [1] 33.7 µM | [3] 9.35 µM | [4] 31.1 µM | [5] 27.6 µM | [6] 9.42 µM | [8] 12.5 µM | [9] 5.13 µM | [10] 7.12 µM
inactive: [2] | [7]

ClC1=C(Cl)[C@]2(Cl)[C@H]3[C@H]([C@H]4C=C[C@H]3C4)[C@@]1(Cl)C2(Cl)Cl
active: [2] 0.266 µM | [6] 4.4 µM | [9] 8.76 µM | [10] 0.492 µM
inactive: all other assays above

CC(C)CCCCCCOC(=O)c1ccccc1C(=O)OCCCCCCC(C)C
active: [2] 0.0332 µM
inactive: all other assays above

Oc1cccc2cccnc12
active: [1] 4.74 µM | [3] 0.206 µM | [6] 3.47 µM | [7] 0.275 µM | [9] 0.852 µM | [10] 0.301 µM
inactive: [2] | [4] | [5] | [8]

CN(C)N=O
inactive: all assays above

NC(=S)Nc1ccccc1
inactive: all assays above
